Screening results: PubChem, National Center for Advancing Translational Sciences (NCATS)
In the library only some 5.2% were active in any assay of this set; here they are far more common.
Tau fluor cs: counter-screen for tau fibril formation inhibitors; 280,000 compounds, 0.93% hits; tau K18 P301L Alexa594 fluorescence, heparin fibrillization; AID 1463; Potency, µM (doses to about 57.7 µM); also: nearly all actives have a fitted effect of over 55% in size
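Human K18 P301L tau (15 uM unlabeled plus 0.24 uM Alexa 594-labeled, final) in 100 mM sodium acetate pH 7 was mixed with compound and 20 uM heparin and incubated 6 hr at 37 C.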
FBPA coupling cs: counter-screen for Giardia aldolase inhibitors: coupling enzyme system. coupling enzyme system counterscreen, AmpLite Red fluorescence. AID 2472. activity change, negative = inhibition, % at 58.2 µM, hits read low. 290,000 compounds, 0.67% hits; in the data active = activity change below about -30%
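Counterscreen lacking aldolase: glyceraldehyde-3-phosphate coupling-enzyme reagent preincubated 10 min at RT with compound (at 57.5 uM final), then substrate/coupling system with AmpLite Red added; fluorescence read at 525/598 nm after 20 min RT.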
Tau fibril ThT: tau fibrillization inhibition (ThT binding). 270,000 compounds, 2.1% hits. recombinant tau K18 P301L (four-repeat tau fragment), heparin-induced fibrillization, ThT fluorescence. Potency, µM (doses to about 57.4 µM), actives largely listed as inhibitors. P10636; also: nearly all actives have a fitted effect of over 55% in size
Target sequence (P10636 561-689 P618L limits assumed): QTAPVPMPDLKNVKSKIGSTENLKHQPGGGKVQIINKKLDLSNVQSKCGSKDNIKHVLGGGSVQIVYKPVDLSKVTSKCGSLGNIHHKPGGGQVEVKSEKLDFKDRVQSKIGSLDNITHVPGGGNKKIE
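In this qHTS, human K18 P301L tau is incubated with compound and heparin for 6 hr at 37 C, and Thioflavin T fluorescence then reports fibril load.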
Tau FP inhib: blocks human tau fibril formation measured by polarization; P10636; K18 P301L tau heparin fibrillization, Alexa594 FP, 6 h; Potency, µM (titrated, usually from 57.7 µM), hits mostly inhibitors; 280,000 compounds, 0.39% hits; also: nearly all actives have a fitted effect of over 55% in size
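Human tau K18 […] P301L fragment, 15 uM unlabeled plus 0.24 uM Alexa 594-labeled tau (final), with compound and 20 uM heparin in 100 mM sodium acetate pH 7; 6 hr at 37 C, then Alexa 594 FP read.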
Sfp inh: Sfp phosphopantetheinyl transferase inhibition; Biochemical Sfp PPTase activity, qHTS; Potency, µM, actives largely listed as inhibitors; 310,000 compounds, 3.5% hits; AID 1490;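 also: the enzyme is Sfp with the accession as filed and its product quenches rhodamine fluorescence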
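Step 1, compound plus 15 nM Sfp-PPTase, 15 min, room temperature. Step 2, add rhodamine-CoA (5 uM) and BHQ-2-YbbR (12.5 uM). Step 3, read 525/598 nm fluorescence at 0 and 30 min.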
Numbers stand for hits; - = inactive; ? = inconclusive; . = not tested or not shown; ! = not confirmed by another sample; [ ] = dose if it differs, or a comment. Unless noted, calls follow the shape of the dose curve; as a rule, active = well fitted curve in the direction sought with a large enough effect; inconclusive = small, poorly fitted or top-dose-only effect, or another doubt; inactive = no such curve, though single readings can be large; an effect the other way counts as inactive or inconclusive.

SMILES	Tau fluor cs	FBPA coupling cs	Tau fibril ThT	Tau FP inhib	Sfp inh
Nc1n[nH]c(N)c1N=Nc1ccc(F)cc1	?	-	?	-	-
COc1ccc(N(CC(=O)Nc2cccc(C(C)=O)c2)S(=O)(=O)c2ccccc2)c(OC)c1	?	.	-	-	.
Cc1cnc(CNc2ccnc(-c3ccccc3CN(C)C)n2)cn1	.	-	.	.	-
OCCN(Cc1ccccc1)Cc1ccccc1F	-	-	-	-	39.8µM
c1coc(-c2ncc[nH]2)c1	-	-	-	-	-
CCN1CCc2nc(NC(=O)c3ccccc3)sc2C1	-	-	-	-	-
[O-]/C(=C(\C(=S)Nc1ccc(Cl)cc1)[n+]1ccccc1)c1ccc(OC(F)F)cc1	-	-	?	-	50µM
C=CCOc1c(Br)cc(/C=N/n2c(CC)n[nH]c2=S)cc1Br	-	-	-	-	79µM
Cc1cccc(C)c1NC(=O)Cc1cccs1	.	-	.	.	-
O=C(CSc1nc(=O)n(Cc2ccccn2)c2c1CCC2)Nc1ccccc1	-	.	-	-	.
CC1CCN(S(=O)(=O)c2cc3c4c(c2)CC(=O)N4CCC3)CC1	-	.	-	?	.
Cc1ccc2[nH]c(=O)c(C(c3nnnn3Cc3ccccc3)N3CCc4ccccc43)cc2c1 (stereo not drawn)	?	-33	20µM	?	20µM
Cc1ccc(C2NC(=O)c3c(sc(C)c3C)N2)c(O)c1 (stereo not drawn)	?	-	?	-	50µM
CCOc1ccccc1NC(=O)c1nn(-c2ccc(C)cc2)c(=O)n(C)c1=O	-	.	-	-	.
O=C(NCc1ccccc1)c1ccc2nc(-c3ccco3)c(-c3ccco3)nc2c1	?	-	14µM	?	7.1µM
CCOC(=O)CN1C(=O)S/C(=C/C=C/c2ccc(N(C)C)cc2)C1=O	-	-	2.2µM	?	-
COc1ccc(S(=O)(=O)/N=C2/NC(=O)/C(=C/c3ccco3)S2)cc1	-	-	?	?	-
N#Cc1ccc(-c2csc(NC3=NCCCCC3)n2)cc1	-	-	-	-	-
CN(C)c1ncc2nc(-c3cccc(C#N)c3)c(=O)n(C[C@H]3CCCO3)c2n1	.	-	.	.	-
Fc1ccc(Nc2ccnc(-c3ccccc3C(F)(F)F)n2)cc1	.	-	.	.	-
COc1ccc(-c2nc(CSCC(=O)NCCc3ccc(OC)c(OC)c3)c(C)o2)cc1	-	.	?	-	.
Oc1ccc(C=Nc2ccc(N3CCOCC3)cc2)c(O)c1	?	-	16µM	?	-
CCOC(=O)CC1C(=O)NCCN1C(=S)NC(=O)c1ccccc1OC (stereo not drawn)	.	.	.	.	-
CC(C)(C)c1csc(NNC(=O)c2ccc(Cl)cc2)n1	-	-	.	-	45µM
COc1ccc2c(c1OC)C(Cc1ccccc1)N1CCc3cc4c(cc3C1C2)OCO4 (stereo not drawn)	?	-	16µM	?	56µM
SMILES	Tau fluor cs	FBPA coupling cs	Tau fibril ThT	Tau FP inhib	Sfp inh
COc1ccc(N2CCN(c3oc(/C=C/c4ccc(F)cc4)nc3C#N)CC2)cc1	-	.	-	-	.
COc1cccc(/C=C/c2nc(C#N)c(NCCc3ccc(OC)c(OC)c3)o2)c1	13µM[quencher]	.	?	?	.
CCOC(=O)N1CCN(CCC(=O)Nc2cccc(F)c2)CC1	-	.	-	-	.
COCCCN(C(=S)Nc1cc(Cl)cc(Cl)c1)C(C)c1ccccn1 (stereo not drawn)	-	-	?	-	25µM
CC(=O)c1ccc(N2CCN(c3ccc(S(=O)(=O)NCCN(C)C)cc3[N+](=O)[O-])CC2)cc1	-	-	.	-	-
COc1cc(OC)cc(C2=Nn3c(nnc3-c3ccccc3OC)SC2)c1	.	-	.	.	-
COc1cc([N+](=O)[O-])cc(/C=N/NC(=O)C(C)Nc2cccc(C)c2)c1O (stereo not drawn)	-	-	11µM	-	-
Cc1ccc(-c2nc3sc(CCNC(=O)c4ccc(F)c(F)c4)c(C)n3n2)cc1	-	.	-	?	.
Cc1c(C)n(Cc2ccccc2)c2ncnc(NN)c12	.	-	.	.	56.2µM
CN(C)S(=O)(=O)N1C(=O)c2ccccc2C1=O	-	-	-	-	13µM
O=C(NCCc1ccccc1)c1ccc2c(c1)CCN2S(=O)(=O)c1ccccc1	-	.	-	-	.
O=[N+]([O-])c1cc(-c2ccc(C(=S)N3CCOCC3)o2)ccc1Cl	?	-32	14µM	?	-
C/C=C\C=C\C(=O)N1CC2(CC(c3cccc(NC(=O)CC(c4ccccc4)c4ccccc4)c3)=NO2)C[C@H]1C(N)=O (stereo partly drawn)	-	-	-	-	45µM
O=C1OC(c2ccc(F)cc2)=C/C1=C\c1ccc([N+](=O)[O-])o1	?	-	16µM	?	?
COc1ccc(NC(=O)COC(=O)/C=C/C(=O)OCC(=O)Nc2ccc(OC)c(Cl)c2)cc1Cl	-	-	-	-	79µM
Cc1ccc(C)c(C(C)NC(=O)c2ccc(Br)o2)c1 (stereo not drawn)	-	-	-	-	50µM
Cn1c(=S)[nH]c(=O)c2ncc(=O)[nH]c21	-	-	-	-	70.8µM
COc1cc(/C=C/C(=O)c2ccc(NS(=O)(=O)c3ccc(C)cc3)cc2)cc(OC)c1O	14µM[quencher]	-	11µM	-	-
COc1ccccc1NC(=O)CSc1nc2c(sc3ccccc32)c(=O)n1CCN(C)C	-	-	?	?	40µM
CC1C(=O)NN=C1C(=O)N/N=C\C(Br)=C\c1ccccc1 (stereo not drawn)	-	-	-	-	50µM
CCOC(=O)C1CCCN(C(=O)Cn2ncc3c(C)n(Cc4ccccc4Cl)c(C)c3c2=O)C1 (stereo not drawn)	-	.	?	-	.
CCOC(=O)c1sc(=S)n(Cc2ccccc2)c1N	16µM[quencher]	-	-	-	-
COc1ccc(OC)c(-n2c(-c3cc(-c4ccco4)[nH]n3)n[nH]c2=S)c1	-[2.34 µM]	-	-	-	-
Cc1ccc(-c2[nH]c3c(c2-c2c(-n4cccc4)n(C)c(=O)[nH]c2=O)c(=O)[nH]c(=O)n3C)cc1	-	.	-	-	.
Cc1cc(-c2nn(-c3ccccc3F)cc2CN2CCCC(O)C2)c(C)s1 (stereo not drawn)	-	-	-	-	-
SMILES	Tau fluor cs	FBPA coupling cs	Tau fibril ThT	Tau FP inhib	Sfp inh
COc1ccc(Nc2cc(C(=O)NCc3ccccc3)c3ccccc3n2)c(OC)c1	7.9µM[quencher]	.	?	?	.
Cc1ccc2nc(/C(C#N)=C\c3ccc(N4CCCCC4)c([N+](=O)[O-])c3)[nH]c2c1	-	-	3.2µM	-	-
Cc1cc(N=Nc2ccc(C)c(N=Nc3cc(C)c(N)cc3N)c2)c(N)cc1N	16µM[quencher]	-	4µM	-	?
COc1cccc(/C=N/Nc2nn3cnnc3c3ccccc23)c1	-	-	-	-	56µM
CN(C)c1nc(-c2cccnc2)nc2ccccc12	.	-	.	.	-
O=C(/C=C/Nc1ccccc1)c1ccccc1	-	-	-	-	-
CC(=O)/C(N)=N/Nc1cccc(Cl)c1	?	-	?	-	-
CCOC(=O)N1CCc2c(sc3c2c(=O)n(Cc2ccccc2)c(=O)n3Cc2cc(C)ccc2C)C1	-	.	-	-	.
Cc1cccc(C)c1NC(=O)Nc1cccs1	-	-	?	-	56µM
O=c1c(O)cccc2cc(O)c(O)c(O)c12	2.5µM[quencher]	-36	3.2µM	11µM	6.3µM!
